Experimental data reported in PubChem BioAssay (NCATS).
Results filed as inconclusive are left out. A call without a number means that no potency is given here. The source made the active and inactive calls. Calls come from the whole dose curve; as a rule, active = well fitted inhibition curve with a large enough effect; inconclusive = small, poorly fitted or top-dose-only effect; inactive = flat fitted curve, though single readings scatter.

Biological target: Calcium and integrin-binding protein 1 (Homo sapiens) (UniProt Q99828)
Test: Primary qHTS for Identification of Calcium Integrin Binding Protein 1 (CIB1) Competitor (AID 1508620);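 note: GST tagged CIB1 binding a fluorescein labelled alphaIIb integrin peptide tracer; top concentration of the series differs between compounds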
Details: CIB1-GST / FITC-alphaIIb peptide fluorescence polarization; series mostly up to 114 µM
Outline: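 CIB1-GST (1 uM final) and compound incubated 15 min at room temperature before adding FITC-alphaIIb peptide tracer (100 nM final). Competition for binding read by fluorescence polarization (ex 480, em 540) after another 15 min at room temperature.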

Sequence of Calcium and integrin-binding protein 1 (Homo sapiens) (Q99828 whole entry, looked up): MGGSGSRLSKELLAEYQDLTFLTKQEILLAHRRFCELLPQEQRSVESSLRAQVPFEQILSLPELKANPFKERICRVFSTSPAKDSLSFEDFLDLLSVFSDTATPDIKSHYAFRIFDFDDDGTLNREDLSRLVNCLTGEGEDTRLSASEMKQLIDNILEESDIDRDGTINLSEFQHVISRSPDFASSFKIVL

Compound	Potency
CC(C)(C)OC(=O)N1CCN(c2ccc(NCc3cnc(-c4ccc(C#N)cc4)o3)cc2)CC1	inactive
NC(=O)C[C@H](N)C(=O)Nc1ccc(Cl)cc1C(=O)c1ccc[nH]1	inactive
COc1cccc(N2C(=O)c3ccccc3C2=O)n1	inactive
O=C1CCCC2=C1C(c1[nH]ncc1Cl)NC(=NCc1ccccc1)N2 (stereo not given)	inactive
Cc1ccc2nc3sc(C(=O)Nc4ccc(F)cc4)cc3cc2c1	inactive
CCOc1ccc(CNc2ccc(-c3nc4ccccc4[nH]3)cc2)cc1	inactive
CSc1ccccc1-c1ccc(Nc2nc(-c3ccncc3)nc3ccccc23)cc1F	inactive
Nc1ccc(S(=O)(=O)N2CCN(S(=O)(=O)c3c(F)cccc3F)CC2)cc1	inactive
Cc1nc(CNc2ncnc3ccc(-c4ccoc4C)cc23)cs1	inactive
Fc1ccc(-c2ccc(Nc3nc(-c4ccncc4)nc4ccccc34)cc2F)c(Cl)c1	inactive
Brc1ccc(-c2csc(N3CCCCC3)n2)cc1	inactive
CC(=O)Nc1ccc(S(=O)(=O)Nc2cccc3cccnc23)cc1	inactive
Cc1cc(C)nc(NC(=S)N2CCN(Cc3cccc4ccccc34)CC2)c1	inactive
Cc1cccc(-c2nnc(C)n2CCCn2ccnc2)c1N	inactive
CC(C)(C)OC(=O)N1CCN(c2ccc(NCc3ccc(-c4ccc(C#N)cc4)nc3)cc2)CC1	inactive
Cc1noc(C)c1-c1ccc2ncnc(NCc3ccc(-c4ccccc4)cc3)c2c1	inactive
N#CN1CCC(NC(=O)c2ccc(F)cc2)CC1	inactive
COc1ccc(C2Nc3ccccc3C(=O)N2Cc2ccccc2)cc1COc1ccc(NC(C)=O)cc1 (stereo not given)	inactive
O=C1CCc2cc(S(=O)(=O)Nc3ccc(F)cc3)ccc2N1	inactive
COc1ccccc1CNC(=O)Nc1nnc(-c2ccncc2)s1	inactive

Compound	Potency
O=S(=O)(Nc1ccc(O)c2ncccc12)c1ccccc1F	inactive
CCCCN(C)C(=O)Cn1nc(-c2ccncc2)ccc1=O	inactive
COc1cccc(CNc2ccc(S(=O)(=O)Nc3cnc4ccccc4c3)cc2)c1O	inactive
Cc1cccc(CNc2ccnc(-c3cccc4ccccc34)n2)c1	inactive
CCOc1ccc(CCNC(=O)c2cc3ccccc3n2Cc2cc(C)cc(C)n2)cc1OCC	inactive
O=C(NC1CCCc2c1cnn2-c1ccc(F)cc1F)c1ccccn1 (stereo not given)	inactive
O=C(CSc1nnc(-c2cccc(S(=O)(=O)N3CCCC3)c2)n1-c1ccccc1)Nc1ccc(Cl)cc1	inactive
O=C(Nc1ccc2c(c1)OCO2)Nc1nnc(-c2ccncc2)s1	inactive
CC(=O)Nc1ccc(C(=O)Nc2ccc(-c3nc4ccccc4[nH]3)cc2)cc1	inactive
Nc1ccc(NC(=O)Nc2nnc(-c3ccncc3)s2)cc1C(F)(F)F	inactive
Cn1c2cc(CO)sc2c2cnn(Cc3ccccc3F)c(=O)c21	inactive
CC(C)(C)OC(=O)N1CCN(c2ccc(NCc3ccc(-c4ccc(C(C)(C)C)cc4)o3)cc2)CC1	inactive
Cc1cc2c(s1)c1cnn(Cc3cc(F)cc(F)c3F)c(=O)c1n2C	inactive
Cc1cc(-c2nc(Nc3ccc(F)c(F)c3)c3ccccc3n2)ccn1	inactive
CS(=O)(=O)c1ccccc1-c1csc(N2CCC(C(N)=O)CC2)n1	inactive
C=Cc1cc(F)c(S(=O)(=O)N2CCN(S(=O)(=O)c3ccc4c(c3)OCCO4)CC2)cc1F	inactive
O=C(O)c1ccc(-c2noc(-c3ccccc3F)n2)cc1	inactive
C[C@@H]1CN(S(=O)(=O)c2ccc3c(c2)OCCO3)CCN1S(=O)(=O)c1c(F)cccc1F	inactive
Cc1cc2c(s1)c1cnn(Cc3ccc(C(=O)O)cc3)c(=O)c1n2C	inactive
CC(C)(C)OC(=O)NCc1nnc(-c2cc3ccccc3[nH]2)s1	inactive
